Results as given in PubChem BioAssay AID488857 (Sanford-Burnham Center for Chemical Genomics, 2010).
Hit rate of the full screen: of about 1,400 compounds, about 560 (40%) were called active.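 The calls were made as follows: active = mean inhibition over duplicate tests at 10 µM above 50%; inactive = the rest.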 So high a share suggests a set chosen from earlier hits. Some of the results follow.

Assay: ASC/caspase-1 reporter retest in S. cerevisiae at one dose, specificity check for NALP1 project (AID 488857)
Conditions: S. cerevisiae ASC/Caspase-1, beta-galactosidase luminescence, 24 h; at 10 µM; stronger effect = higher value

inhibition, inactive:
COC(=O)CCn1nnc(-c2ccc(C(C)C)cc2)n1 41.2%
CN1C/C(=C/c2ccncc2)C(=O)/C(=C/c2ccncc2)C1 26.9%
O=C(Nc1nc(-c2ccncc2)cs1)c1ccc(S(=O)(=O)N2CCOCC2)cc1 39.9%
CCOCCCNCc1ccc(OCc2ccccc2Cl)cc1 45.9%
COCC(=O)n1nc(-c2ccc(Cl)cc2)nc1NCc1ccc(F)cc1 36.2%
CN1/C(=C\C(=O)Nc2ccc(Cl)cc2)C(C)(C)c2ccccc21 41.8%
CCCCN(C)C(=O)c1nc2ccccn2c1CNCCCn1ncc2ccccc21 33.2%
CCOc1ccc(C(=O)Nc2ccc(-c3nc4ccccc4[nH]3)cc2)cc1[N+](=O)[O-] 39.4%
C#CCOc1c(Br)cc(/C=N/O)cc1OCC 17.9%
CC(C)c1nc2sc3c(=O)[nH]cnc3c2c2c1CCC2 23.9%
Cc1ccc(NC(=O)/C=C\C(=O)NCC(=O)O)cc1C 39%
CCN(CC)S(=O)(=O)c1ccc2oc(C(=O)NC3CCCc4ccccc43)c(C)c2c1 (stereo not drawn) 23.3%
COc1ccccc1/C=N\N=C(\N)c1ccccn1 48.5%
CCCOc1ccc(C(=O)C(CN2CCCC2)c2ccccc2)cc1 (stereo not drawn) 48.7%
O=S(=O)(CC12C3C4C5C1C2C(Br)(C43)C51OCCO1)c1ccccc1 (stereo not drawn) 38.5%
COC(=O)c1c(S(=O)(=O)NCc2ccccc2)sc(C(=O)O)c1C 32.3%
O=S(=O)(Nc1ccc(-n2cccc2)cc1)c1ccc(Cl)cc1Cl 37.6%
CCOc1cc(/C=N/NC(=O)c2nn(C)cc2Br)ccc1OCc1ccccc1Cl 26.2%
CCn1nc(C)cc1Nc1ccccc1 32.9%
Cn1c2c(c(=O)n(C)c1=O)C(NC(=O)C(C)(C)C)(C(F)(F)F)C(=O)N2 (stereo not drawn) 40.1%
O=C(c1ccc(Cl)c([N+](=O)[O-])c1)N(c1ccccn1)c1ccccn1 23.8%
CC(NC(=O)/C(C#N)=C/c1ccc([N+](=O)[O-])o1)c1ccccc1 (stereo not drawn) 36.7%
CN(C=[N+](C)C)c1cccc2c1C(=O)c1ccccc1C2=O 42.7%
O=C(CSc1ncn[nH]1)NC12CC3CC(CC(C3)C1)C2 19.1%
CCN(CC)S(=O)(=O)c1cccc(C(=O)N[C@H](C(=O)O)C(C)C)c1 45.6%
CCOC(=O)c1c(C)[nH]c(C(=O)COC(=O)c2oc3ccccc3c2C)c1C 31.9%
CC1CCCN(CCC(=O)c2ccc(Br)cc2)C1 (stereo not drawn) 45.8%
CNCc1ccccc1Sc1cc(O)ccc1O 24.2%
COCCn1c(SCC(=O)NC(=O)NC(C)(C)C)nc2ccccc21 40.6%
O=C(CCSc1nc2cc(Cl)ccc2o1)N1CCOCC1 32.5%
COC(=O)c1c(N)c(C#N)c2n1CCCCC2 37.8%
CN(C)/C=N/n1cnc2ccccc2c1=O 32%
COC(=O)Nc1nc(C)c(C(=O)c2ccccc2)s1 47.8%
C=C(C)C1Cc2c(C)nn(-c3ccccn3)c2C1 (stereo not drawn) 36.1%
O=C(NNC(=O)c1ccc(-c2ccccc2)cc1)Nc1ccc(F)cc1F 42.6%
Clc1ccc(OCCCN2CCCC2)cc1Cl 40%
COC(=O)/C(=N/Nc1ccc(C)cc1)N1CCCc2ccccc21 40.6%
CCCn1c(-c2cccnc2Cl)nc2cc(Cl)c(Cl)cc21 47.9%
O=C1Cc2ccccc2C(=O)N1OCc1ccc(Cl)cc1Cl 29.5%
Cn1cc(CC(=O)Nc2cccc(C#N)c2)c2ccccc21 34.1%
CC(C)C(=O)c1cc2c(cc1NC(=O)Nc1cccc3ccccc13)OCCO2 49.3%
Cc1ccc(NC(=O)c2cccc(S(=O)(=O)N(C)c3ccccc3)c2)cc1S(=O)(=O)N1CCOCC1 36.1%
O=C(Oc1cccc2cccnc12)c1ccc(N2C(=O)C3C4CCC(C4)C3C2=O)cc1 (stereo not drawn) 31.9%
CC(=O)C1=C(O)C(=O)N(CCC(=O)O)C1c1ccc(Cl)cc1Cl (stereo not drawn) 35.7%
CC1CCN(Cc2ccc(-c3nn[nH]n3)cc2)CC1 39.5%
O=C1CC(Sc2nnnn2-c2ccccc2)C(=O)N1c1cccc(Cl)c1 (stereo not drawn) 47.4%
Brc1cccc(OCCN2CCCCC2)c1 49.1%
CCOC(=O)c1ccc(NC(=O)c2nccnc2C(=O)O)cc1 38.5%
C/C(=N\NC(=O)Cc1csc(N2CCOCC2)n1)c1ccccc1 29.2%
Cn1c(=O)n(CCCOc2ccc(Cl)cc2)c2ccccc21 46.1%
Cc1nc([N+](=O)[O-])c(Br)n1CC(=O)c1ccc(Cl)cc1 37.6%
COc1ccc(-c2[nH]ncc2CN2CCC(OCc3ccccn3)CC2)c(F)c1 21.9%
Cn1c(=O)c2c(nc(Sc3ncccn3)n2Cc2ccccc2Cl)n(C)c1=O 26.6%
CCOc1ccc(NC(=O)/C=C/c2ccccc2)c([N+](=O)[O-])c1 29.2%
CS(=O)(=O)N1N=C(c2ccco2)CC1c1ccc(Cl)cc1 (stereo not drawn) 27.9%
Cc1ccc(/C=N/NC(=O)c2ccc3nc[nH]c3c2)o1 47.4%
Cc1ccc(CC(=O)Nc2ccccc2-c2ccccc2)cc1C 34.3%
CCC(Cc1ccccc1)NC(=O)C1CCN(S(=O)(=O)c2c(C)noc2C)CC1 (stereo not drawn) 28.6%
C=C(C)C1CC=C(C)/C(=N/NC(=O)c2ccoc2C)C1 (stereo not drawn) 36.6%
CN(C)c1ccc(O)c2c1CC1CC3[C@@H](N(C)C)C(=O)C(C(N)=O)=C(O)[C@]3(O)C(=O)C1=C2O (stereo partly drawn) 31.9%

inhibition, active:
O=C(Cc1noc2ccccc12)Nc1ccc(Cl)cc1 61.3%
CN1c2ccccc2-c2nc3ccccc3n2C1c1cccs1 (stereo not drawn) 62.9%
COc1ccc(CNc2cccc(F)c2)cc1Br 72.2%
CCCc1ccc(-c2c(C)sc(N)c2C#N)cc1 51.2%
CCSc1ncc(/C=N/Nc2ccccc2)n1C 75.3%
Cc1ccc(-c2csc(NC(=O)c3ccc(F)cc3)c2C(=O)O)cc1 93.8%
O=C(Nc1ccc2c(c1)CCC2)c1ccccc1 71.7%
O=C(Nc1cccc(N=Cc2cc(Br)cc(Br)c2O)c1)c1ccco1 57%
CC1CCCN(CCOCCSc2ccccc2)C1 (stereo not drawn) 53%
COc1cc(OC)nc(-n2ncc(Br)c(Br)c2=O)n1 51.4%
O=C(NC(=O)N1CCN(c2ccc(F)cc2)CC1)c1ccccc1 53%
Cc1cc(C)cc(N2C(=O)CC(Sc3ncn[nH]3)C2=O)c1 (stereo not drawn) 63.5%
CC1=CC(=O)C=C(C)C1=NOS(=O)(=O)c1ccccc1 69.7%
S=C(NCCc1ccccc1)Nc1ccc(Br)cc1 90.7%
CCOc1ccc(NC(=O)c2csc3c2CCCC3)cc1 70.2%
CCCCCOc1ccc(Cn2ccnc2)cc1[N+](=O)[O-] 64%
Cc1cc(OCCN2CCCC2)cc(C(C)C)c1 53.9%
CCN(CCO)Cc1csc2ccc(Br)cc12 55.5%
O=C1C(Nc2ccccc2)=C/C(=N/S(=O)(=O)c2cccs2)c2ccccc21 89.7%
Oc1c(Cl)cc(Cl)c2c1NCCC2 64.7%
O=C(/C=C/c1ccccc1Cl)c1ccc[nH]1 67.8%
Cc1cc(C(C)(C)C)cc(C)c1S(=O)(=O)N1CC(=O)Nc2ccccc21 50.1%
O=C(Nc1cccc(O)c1)c1noc2c1CCc1ccccc1-2 87%
O=C(c1nnsc1S(=O)c1ccc(Cl)cc1)N1CCOCC1 (stereo not drawn) 71.7%
CCC(=O)Nc1cccc(-c2nc3ccccc3o2)c1 78.7%
O=C(Nc1cccc(-c2cn3ccccc3n2)c1)c1cccc(Cl)c1 58.9%
Clc1ccc(OCCCNCc2ccccc2)c2ccccc12 53.2%
O=C(CSc1nc(-c2ccccc2)cs1)Nc1cccc([N+](=O)[O-])c1 75.8%
Cc1cccc(/C=N/n2c(-c3cc(-c4ccccc4)n[nH]3)n[nH]c2=S)c1 53.3%
Oc1c(Br)cc(Br)cc1C=Nc1ccc2c(c1)OCO2 64.6%
O=C1O/C(=C/c2ccccc2)c2ccccc21 78.5%
CN(C)CCCN(C(=O)c1ccc2c(c1)CCCC2)c1nc2ccc(Cl)cc2s1 63.9%
COc1ccc(OCCCC(=O)Oc2ccc(OC)cc2)cc1 50.5%
COc1ccc(/C=C2/CCc3ccccc3C2=O)cc1OC 61.4%
CC1CCN(c2nc(NCc3ccco3)nc(N)c2[N+](=O)[O-])CC1 73%
CC(NC(=O)/C(C#N)=C/c1ccc(Cl)c([N+](=O)[O-])c1)c1ccccc1 (stereo not drawn) 62.2%
O=C(CSCc1cccc(Cl)c1)Nc1ccccc1-c1ccccc1 62.6%
CCC(C)NC(=O)c1cc2cc3ccc(OC)cc3nc2s1 (stereo not drawn) 56.8%
CCOC(=O)C1CCN(C(=O)c2cc3cc4cc(OC)ccc4nc3o2)CC1 52%
CCCN(Cc1nc(-c2ccc(Cl)cc2)no1)CC1CCCO1 (stereo not drawn) 54.2%
CCOc1ccccc1C(=O)Nc1cnn(Cc2ccc(F)cc2)c1 61.2%
O=C(Nc1ccc(-c2nc3ccccc3s2)cc1)C1=COCCO1 55.6%
CC1CCc2nc3sc4c(c3c(N)c2C1)CCCC4 (stereo not drawn) 93.2%
